Laboratory results from PMC4336329 (PLoS ONE, 2015).
Screen size: about 310,000 compounds; about 14,000 (4.5%) showed an effect of 50% or more. Effects have a minus sign here. The full list was thinned out, with strong results kept by preference.

biological target: human ether-à-go-go-related gene (hERG) potassium channel (human, UniProt Q12809); test: primary screen, population patch clamp on CHO cells stably expressing hERG; higher = less effect of the substance
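Further: peak tail current of the secondary pulse compared with the same well before compound.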

human ether-à-go-go-related gene (hERG) potassium channel, sequence (Q12809 whole entry, looked up): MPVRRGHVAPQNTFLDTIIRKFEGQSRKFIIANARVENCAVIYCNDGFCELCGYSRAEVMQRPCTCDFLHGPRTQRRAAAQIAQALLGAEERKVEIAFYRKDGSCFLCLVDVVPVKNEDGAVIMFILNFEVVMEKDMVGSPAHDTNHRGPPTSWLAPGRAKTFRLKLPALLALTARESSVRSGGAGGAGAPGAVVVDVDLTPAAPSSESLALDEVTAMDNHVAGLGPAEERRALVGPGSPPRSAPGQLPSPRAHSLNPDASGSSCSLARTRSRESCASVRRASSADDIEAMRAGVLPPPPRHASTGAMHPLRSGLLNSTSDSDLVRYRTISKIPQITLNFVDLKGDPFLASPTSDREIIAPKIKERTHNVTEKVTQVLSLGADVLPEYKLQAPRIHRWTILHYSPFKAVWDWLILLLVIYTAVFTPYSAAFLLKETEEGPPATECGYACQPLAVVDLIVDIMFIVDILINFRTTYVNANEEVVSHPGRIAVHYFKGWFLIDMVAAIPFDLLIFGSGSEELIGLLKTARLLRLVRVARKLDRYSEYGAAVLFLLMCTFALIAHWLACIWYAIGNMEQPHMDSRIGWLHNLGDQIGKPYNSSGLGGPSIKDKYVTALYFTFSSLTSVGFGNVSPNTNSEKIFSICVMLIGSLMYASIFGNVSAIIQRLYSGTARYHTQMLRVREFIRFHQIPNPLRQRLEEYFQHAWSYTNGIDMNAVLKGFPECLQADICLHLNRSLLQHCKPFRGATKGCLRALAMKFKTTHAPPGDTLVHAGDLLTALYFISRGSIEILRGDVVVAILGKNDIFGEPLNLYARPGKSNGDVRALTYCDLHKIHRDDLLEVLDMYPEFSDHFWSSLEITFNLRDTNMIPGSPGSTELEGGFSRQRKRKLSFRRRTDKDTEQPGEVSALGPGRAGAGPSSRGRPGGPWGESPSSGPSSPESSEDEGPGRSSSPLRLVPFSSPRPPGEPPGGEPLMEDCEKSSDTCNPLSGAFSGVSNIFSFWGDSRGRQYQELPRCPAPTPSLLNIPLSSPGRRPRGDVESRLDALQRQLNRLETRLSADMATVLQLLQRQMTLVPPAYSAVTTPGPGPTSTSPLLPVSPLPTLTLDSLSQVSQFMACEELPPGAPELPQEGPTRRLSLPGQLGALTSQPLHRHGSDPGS

Structure (SMILES) | hERG current change (%, negative = inhibition) at 10uM [%]
COc1ccc(C(CCN2CCCC(C)C2)c2c(OC)cc(OC)c3c(C)cc(=O)oc23)cc1 (stereo not drawn) | -74.3
Cc1nnc(SC(C)C(=O)Nc2ccc(S(=O)(=O)N3CCCCC3)cc2)s1 (stereo not drawn) | -18.4
O=C(c1ccc(OC2CCN(C/C=C/c3ccccc3)CC2)cc1)N1CCCC1 | -75.7
CC(/C=C/c1ccco1)=N/NC(=O)OC(C)(C)C | 3.46
COc1ccc(CCNCC(O)COc2ccc(Cl)cc2)cc1OC.Cl (stereo not drawn) | -72.1
Cc1c(C(=O)NCC2COc3ccccc3O2)oc2ccc(S(=O)(=O)N3CC(C)CC(C)C3)cc12 (stereo not drawn) | 12.4
COc1ccccc1N1CCN(C(=O)CCCn2nc(C)c([N+](=O)[O-])c2C)CC1 | -19.1
COC(=O)c1ccc2c(c1)S(=O)(=O)NC(=NCc1ccco1)S2 | -23.8
CCn1c(Cc2ccccc2)nnc1SCC(=O)Nc1ccc(S(N)(=O)=O)cc1 | 2.13
CCOc1ccc(S(=O)(=O)N2CCN(C(=O)c3cccnc3)CC2)cc1 | -29.3
O=C(c1ccccc1F)N1CCC2(CC1)OCCO2 | 30.8
C(=N\N1CCOCC1)/c1ccsc1.O=P(O)(O)O | 18.8
COc1ccc(N(CC(=O)NCc2ccc(F)cc2)S(=O)(=O)c2c(C)n[nH]c2C)cc1 | -26.5
O=C(COC(=O)c1cccc(Br)c1)Nc1cccc2c1C(=O)c1ccccc1C2=O | 4.56
Cc1ccc(C(=O)NC(=S)NNC(=O)COc2ccccc2C)cc1 | 15.3
COC(=O)/C=C1\SC(=NC(=O)c2cccc(Cl)c2)NC1=O | -79.5
O=C(COC(=O)C1CCN(C(=O)c2ccc(Cl)cc2)CC1)NC1CCS(=O)(=O)C1 (stereo not drawn) | 26.9
COc1ccc(C2c3ccc4ccccc4c3Oc3ncn(CCCO)c(=N)c32)cc1 (stereo not drawn) | -71.6
COCCCNC(=O)CN(C1CCCCC1)S(=O)(=O)c1ccc(C)cc1 | -0.742
N/C(=N\OC(=O)N1CCOCC1)c1ccc(Br)cc1 | 17.6
COCCN(Cc1ccccc1)C(=O)c1cccc(S(=O)(=O)N2CCN(c3ccc(F)cc3)CC2)c1 | -64.6
COc1cc(/C=N\Nc2nc3ccccc3[nH]2)cc(OC)c1OC | -19.8
CC(=O)c1ccc(OCC(=O)N2CCN(S(=O)(=O)c3ccc(C)cc3C)CC2)cc1 | -61.6
O=C(Nc1cccc(Cl)c1)c1cncn1-c1ccc(F)cc1 | -68.1

Structure (SMILES) | hERG current change (%, negative = inhibition) at 10uM [%]
CC(=O)NCCCC(=O)NN1C(=S)N(Cc2ccccc2)C(=O)C1CC(=O)Nc1cccc(C)c1 (stereo not drawn) | 8.8
CCc1cccc(NC(=O)CNC(=O)N2CC(=O)Nc3ccccc32)c1 | -8.55
O=S(=O)(c1ccc(Nc2ccc(-c3ccc4c(c3)OCCO4)nn2)cc1)N1CCCC1 | 5.27
CCN(CC)c1ccc(/C=N/O)cc1 | 18.3
CCCNC(=O)c1ccc(N2CCC3(CC2)CC(c2ccccc2)=NO3)c([N+](=O)[O-])c1 | -53
COc1ccc(C(=O)N2CCN(Cc3ccccc3C(F)(F)F)CC2)cc1.O=C(O)C(=O)O | -1.25
COc1ccc(NC(=O)Nc2nnc(-c3ccccc3SCc3ccccc3)s2)cc1 | 13.6
Cc1cc(C)cc(NC(=O)CSc2nc3nc(C)cc(C)n3n2)c1 | -50.2
CCOC(=O)c1c(CN(C)C)n(-c2ccccc2)c2cc(Br)c(O)cc12.Cl | -75.8
COc1cc2c(cc1OC)CN(CC(=O)Nc1ccc(C)cc1)CC2 | -16.4
COc1ccc(NC(=O)NC2CC3CCCC(C2)N3Cc2ccccc2)cc1 (stereo not drawn) | -50.1
O=C(COc1ccc2ccc(=O)oc2c1)NC1CCCC1 | 13.4
O=C(COc1ccccc1)N1CCCC1 | 15.6
O=C(CN1C(=O)/C(=C/c2ccccc2)Sc2ccccc21)NCCCN1CCOCC1 | -42.8
COc1ccc(CN2CCCC(C(=O)c3ccc(SC)cc3)C2)cc1Cn1cccn1 (stereo not drawn) | -80.3
CCCCNC(=O)O[C@H]1C[C@@H]2CCN3C(=O)CCC[C@H]([C@H]1CC)[C@H]23 | -8.19
CCN1CCN(c2cc(C)c3cc(NC(=S)N4CCOCC4)ccc3n2)CC1 | -23.4
Cc1ccc(-c2nn(-c3ccccc3)cc2CNCc2ccccc2)cc1.Cl | 7.42
Cc1c(C)c2cc(Cl)c(OCC(=O)N3C[C@H]4C[C@@H](C3)c3cccc(=O)n3C4)cc2oc1=O | 1.78
CC(OC(=O)c1cccs1)C(=O)NC1CCCCC1C (stereo not drawn) | -66.7
O=C(c1ccc2ccccc2c1)N1CCCC1 | 19.2
S=c1[nH]nc(-c2cc(-c3ccsc3)n[nH]2)n1-c1cccc2ccccc12 | -12.6
CN(CCOc1ccccc1)C(=O)c1cc(S(=O)(=O)N2CCOCC2)ccc1Cl | -48.4
COc1ccc(Br)cc1CN(C)C(=O)Cc1ccc(S(=O)(=O)N2CCOCC2)s1 | -70.4

Structure (SMILES) | hERG current change (%, negative = inhibition) at 10uM [%]
CCCN(C(=O)Cc1ccc(S(=O)(=O)N2CCOCC2)s1)c1c(N)n(Cc2ccccc2)c(=O)[nH]c1=O | 16.8
O=C1CN(C(=O)/C=C/c2ccccc2F)c2ccccc2N1 | -2.56
COc1ccc(-c2cn3cc(C(F)(F)F)cc(Cl)c3n2)cc1 | 9.73
CCCn1cc(CN2CCCC(CNC(=O)c3ccc(F)cc3)C2)c(C)n1 (stereo not drawn) | -25.5
O=C(/C(=C/c1ccc(Cl)cc1)c1nc2ccccc2[nH]1)c1cccs1 | 2.82
COc1cccc(OCC(O)CN2CCC(CN3C(=O)c4cccc5cccc(c45)C3=O)CC2)c1.Cl (stereo not drawn) | -72.3
O=C(c1ccco1)N1CCN(Cc2cc(=O)c(OCc3ccc([N+](=O)[O-])cc3)co2)CC1 | -76.2
COc1ccc(/C=C/C(=O)O)cc1S(=O)(=O)NCC1CCCO1 (stereo not drawn) | 14.1
O=C(COc1coc(CN2CCN(c3ccccc3)CC2)cc1=O)Nc1ccccc1F | -3.41
CCOC(=O)c1ccoc1CSCc1ccc(C(=O)OC)o1 | 5.24
CCOC(=O)C1=C(N)OC(CCl)=C(C#N)C1c1ccsc1 (stereo not drawn) | 8.35
Cc1cc(Nc2c(C)n(C)n(-c3ccccc3)c2=O)c2ccccc2n1 | -20.3
C#CCNC(=O)C1=C[C@H](c2coc3ccccc3c2=O)[C@@H](CCCO)[C@H](OCC)O1 | -23.3
O=C(Cn1ncc2c(=O)oc3ccccc3c21)N1CCN(C(=O)c2ccco2)CC1 | -73.6
Cl.NCCOc1ccccc1OCCN | 22.1
Fc1ccc(-n2cc(CNCCc3cccnc3)c(-c3ccccc3Cl)n2)cc1 | -51.9
COc1ccc(NC(=O)CNS(=O)(=O)c2ccccc2)cc1Cl | 4.28
CC(=O)c1ccc(OCC(=O)NCc2ccc(F)cc2)cc1 | -11.5
C=CCOc1ccc(/C=N/NC(=O)C(C)Sc2ccccn2)cc1OCC (stereo not drawn) | 20.6
CCc1ccccc1N1C(=O)/C(=C/c2ccc(N3CCN(C)CC3)o2)C(=O)NC1=S | 1.18
CCn1c(COc2cc(C)ccc2C(C)C)nnc1SCC(=O)Nc1nccs1 | 5.52
O=C(CCCCCn1c(=S)[nH]c2ccc(N3CCOCC3)cc2c1=O)NCc1ccccc1Cl | 4.65
CCc1cccc(OC2OC(CO)C(O)C(O)C2NC(C)=O)c1 (stereo not drawn) | 0.684
CCOC(=O)C1=C(CN2CCN(C(=O)c3ccco3)CC2)NC(=O)NC1c1ccccc1 (stereo not drawn) | -43.7

Structure (SMILES) | hERG current change (%, negative = inhibition) at 10uM [%]
O=C(NCc1ccccc1Cl)c1ccc2c(=O)n(CCCN3CCCC3=O)c(=S)[nH]c2c1 | -8.83
CC1Sc2ccc(S(=O)(=O)N3CCN(c4cccc(Cl)c4)CC3)cc2NC1=O (stereo not drawn) | 9.32
O=C(CNC(=O)c1ccc(Cl)cc1)c1ccc(Cl)cc1 | 7.28
Cc1ccc(SCC(=O)Nc2ccc(N3CCN(C)CC3)c(F)c2)c(C)c1 | -72
CCOC(=O)N1CCN(C(=O)Cn2c(C)cc3ccccc3c2=O)CC1 | 3.68
COc1ccc(NC(=O)CS(=O)CC(=O)Nc2ccc(-n3cnnn3)c(C)c2)cc1 (stereo not drawn) | 12.4
COc1ccc(NC(=O)N2CCN(S(=O)(=O)c3ccc(F)cc3)CC2)c(OC)c1 | -6.4
COc1ccc(CN2CCN(C(=O)c3ccco3)CC2)cc1 | -12.3
Cc1cc(Br)cc(Cl)c1OCC(=O)N1CCN(C(=O)c2ccco2)CC1 | -63.3
Nc1ccc2c(c1)ncn2CCCn1cnc2cc(N)ccc21 | -14.7
COc1ccc(OC)c(-n2cnc3cc(C(=O)O)ccc32)c1 | 3.06
O=[N+]([O-])c1cc(/C=N\O)ccc1Oc1ccc(F)cc1 | -72.1
CCCCN(CCCC)c1ccc(C(=O)c2ccccc2C(=O)O)c(O)c1 | -75.2
COc1ccc(S(=O)(=O)NCC(c2ccc3c(c2)OCO3)N2CCOCC2)cc1 (stereo not drawn) | -6.41
CCOC(=O)N1CCN(C(=O)C2CCN(Cc3cccc(OCc4ccccc4)c3)CC2)CC1.O=C(O)C(=O)O | -58.4
Cc1ccc2c(c1)C1CN(C)CCC1N2S(=O)(=O)c1cccc(F)c1 (stereo not drawn) | -11.5
COc1cccc(/C=C2\SC(=O)NC2=O)c1OCc1ccc(C(=O)O)cc1 | 9.69
CN(/N=C/Cc1nnnn1-c1ccc(Cl)cc1)c1ccccc1 | -7.54
O=C(c1ccc(C(F)(F)F)cc1)C1CCCN(Cc2ccncc2)C1 (stereo not drawn) | -23.7
O=C(CCN1C(=O)c2ccccc2C1=O)N1CCN(Cc2ccccc2)CC1 | -22.8
CC(=O)c1ccc(N=Nc2c(C)[nH]n(-c3ccccc3)c2=O)cc1 | 8.59
O=C(c1ccco1)N1CCC(c2nc3ccccc3[nH]2)CC1 | -5.9
CCCC(=O)Nc1ccc2c(c1)nc(CCN1CCN(c3ccccn3)CC1)n2C | -25.5
COc1ccc(C)cc1NC(=O)C(=O)NNC(=O)c1ccco1 | 17.6
